# Measurements as given in PubChem BioAssay AID624168 (Sanford-Burnham Center for Chemical Genomics, 2012).
# The whole screen tested about 360,000 compounds, of which about 800 (0.22%) were called active. The sample holds actives, similar compounds and a random draw of the others, so the mix is not that of the screen.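 How the source made its calls: active means activation of at least 8% versus controls, or a plate z-score of at least 8; inactive means the rest.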
# Assay: activators of alpha-DG glycosylation, primary screen, uHTS, Pro5-aDG cells, AlphaScreen (AID 624168);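 further: Pro5 are CHO cells carrying HIG-tagged alpha-DG that lacks glycosylation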
# Details: alpha-DG glycosylation AlphaScreen (IIH6), at 10 µM, active compounds read high, 0% Pro5, 100% B10-LARGE cell signal
row,Compound,activation
1,CCOc1ccc(NC(=O)c2ccc(NC(=O)C3CCCO3)cc2)cc1 (centres undefined),0.1% (inactive)
2,COc1ccc(NC(=O)CSc2nnc(-c3ccccc3F)n2C2CC2)cc1S(N)(=O)=O,6.3% (active)
3,CCOC(=O)c1ccc(NC(=O)Cn2cnc3cc(C)c(C)cc32)cc1,3.2% (active)
4,CC(NCc1ccccc1OC1CCCC1)c1ccccc1 (centres undefined),0.5% (inactive)
5,Cc1ccsc1/C=N/NC(=O)Cc1cc(=O)[nH][nH]1,-0.1% (inactive)
6,O=C1CC(c2cccc(Br)c2)C2=C(CCCC2=O)N1 (centres undefined),0% (inactive)
7,COc1ccc(CC(=O)OC(C)C(=O)Nc2ccc(S(N)(=O)=O)cc2)cc1 (centres undefined),0.1% (inactive)
8,CCc1noc(C)c1C(=O)N1CCCSC1=Nc1ccccc1OC,-0.1% (inactive)
9,O=C(O)c1ccccc1-c1cccc2nncn12,0.1% (inactive)
10,O=C(Cn1ncc2c3ccccc3n(Cc3ccccc3)c2c1=O)NCc1ccccn1,-0.4% (inactive)
11,O=C(Nc1ccccc1F)c1cc(S(=O)(=O)N2CCCCC2)cs1,0% (inactive)
12,Cc1ccc(-c2ccc(CN3C(C(C)C)C(=O)N(Cc4cn(CCC5OCCCO5)nn4)CCS3(=O)=O)cc2)cc1 (centres undefined),0.4% (inactive)
13,O=C(OCC(=O)N1CCc2ccccc21)c1ccc([N+](=O)[O-])cc1,0.1% (inactive)
14,CCOc1cc(CNCCN(C)C)c(Cl)cc1OCC(=O)NCCc1ccccc1,0.7% (inactive)
15,C[N+]1(CC(O)COc2ccccc2)CCN(C(=O)c2ccc([N+](=O)[O-])cc2)CC1 (centres undefined),-0.2% (inactive)
16,Cc1ccc(S(=O)(=O)N2CCCCC2)cc1NC(=O)[C@@H]1CCCN1C(=O)c1cccs1,0.1% (inactive)
17,CN(Cc1ccccc1)CC(O)COc1ccc(CNCc2cc3ccccc3s2)cc1 (centres undefined),4.3% (active)
18,Cc1nc(N)nc(Cl)c1CCC1OCCO1,0.5% (inactive)
19,Cc1ccc(C(NC(=O)C2CCN(CCOc3ccc(Cl)cc3Cl)CC2)c2ccccn2)cc1 (centres undefined),0.4% (inactive)
20,Cc1ccccc1S(=O)(=O)Cc1ccc(C(=O)NCCN2CCCCC2C)o1 (centres undefined),-0.3% (inactive)
21,O=C(NCC1CCCCC1)NCC1CCCCC1,-0.2% (inactive)
22,Cn1nccc1C(=O)NC1CCCc2c1cnn2-c1ccc(F)cc1F (centres undefined),5% (active)
23,Cc1c(CN2CCC(CO)(CCOc3ccccc3)CC2)[nH]c2ccc(Cl)cc12,2.4% (inactive)
24,Cc1cc(C)c(C#N)c(SCC(=O)NN2CC(=O)N(c3ccccc3F)CC2=O)n1,-0.2% (inactive)
